Screening data deposited in PubChem BioAssay by National Center for Advancing Translational Sciences (NCATS).
Pf growth 48h: inhibits P. falciparum growth in the first generation, 48 h. AID 504832. Potency, µM (top dose mostly 28.7 µM), without a hit: at the top dose activity change, negative = inhibition, most hits filed as inhibitors. P. falciparum luciferase growth in erythrocytes, 48 h. 310,000 compounds, 5.9% hits; note: potency is the fitted concentration of half-maximal effect; % is set by controls: 0 for no effect and ±100 for the full control effect
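Erythrocytes infected with P. falciparum carrying an integrated firefly luciferase reporter (2% hematocrit, 0.1% parasitemia final) were exposed to compounds in RPMI 1640 with 0.5% Albumax at 37 C, 5% CO2. Growth inhibition was scored as reduced luminescence.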
HCV inh: blocks hepatitis C virus | 340,000 compounds, 3.4% hits | Huh7.5.1 HCVcc-Cre infection, luciferase reporter, 44 h | AID 651820 | Potency, µM (doses to about 41.8 µM), without a hit: at the highest dose activity change, negative = inhibition, most hits filed as inhibitors; note: potency is the fitted concentration of half-maximal effect; % is set by controls: 0 for no effect and ±100 for the full control effect
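Infectious HCVcc-Cre (~0.5 moi) was added to cells just after compound, with cells seeded 4 h earlier at 1,000 per well. Luciferase activity after 44 h culture reported infection; substrate was incubated 15 min at room temperature before reading.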
CHX counter: counter-screen hit for Shiga toxin inhibitors, cycloheximide. AID 2314. max response, %. 300,000 compounds, 12% hits. cell reporter, cycloheximide protein synthesis inhibition counterscreen; in the data active = max response mostly above about 13%, no sharp cut-off; inactive = mostly below about 14%; note: read at 38.3 µM for the half of the compounds with a filed dose; 0% is about no effect
Shiga toxin inh: blocks Shiga toxin action in Vero cells; AID 2315; 290,000 compounds, 9.2% hits; inhibition, % at 38.7 µM; Vero cells, Shiga toxin protein synthesis inhibition reporter; in the data active = inhibition mostly above about 28%, no sharp cut-off; inactive = mostly below about 43%; note: 0% is about no effect
Pf growth 96h: P. falciparum growth inhibition at 96 hour, primary screen for plastid delayed-death inhibitors | 320,000 compounds, 6.9% hits | Potency, µM (highest dose often 28.7 µM), for inactives: at the top dose activity change, negative = inhibition, usual class: inhibitors | P. falciparum luciferase reporter growth, 96 h | AID 504834; note: potency is the fitted concentration of half-maximal effect; % is set by controls: 0 for no effect and ±100 for the full control effect
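96 h incubation, 37 C, 5% CO2, of luciferase-reporter P. falciparum-infected RBCs (2% hematocrit, 0.05% parasitemia final) with test compounds; endpoint luminescence.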
AMA1 RON2 block: inhibitors of Plasmodium falciparum AMA1-RON2 interaction; AlphaScreen AMA1-biotinylated RON2 peptide binding; Potency, µM (top dose mostly 58.2 µM), for the others: at the highest dose activity change, negative = inhibition, actives largely listed as inhibitors; 360,000 compounds, 0.2% hits;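 note: potency is the fitted concentration of half-maximal effect; 0% = vehicle wells and -100% = peptide control; nearly all actives have a fitted effect of over 45% in size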
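AMA1 (3D7) with his tag at 25 nM final met compounds first, then biotinylated RON2 peptide at 25 nM; detection used donor plus acceptor beads, 10 µg/mL apiece, read by AlphaScreen after 30 min at room temperature.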
* = called active by the depositor; ? = inconclusive; · = no result given; [ ] = another dose, or the depositor's remark. A selection: hits, their analogues and other compounds. The true share with any hit is near 21%. Unless noted, calls come from the whole dose curve; as a rule, active = well fitted curve in the direction sought with a large enough effect; inconclusive = small, poorly fitted or top-dose-only effect, or another doubt; inactive = no such curve, though single readings can be large; an effect the other way counts as inactive or inconclusive.

SMILES	Pf growth 48h	HCV inh	CHX counter	Shiga toxin inh	Pf growth 96h	AMA1 RON2 block
CC(C)Cn1c(/C=N/Nc2nc3ccccc3[nH]2)nc2ccccc21	3.7µM*	2.51µM*	6.9	12.2	0.465µM*	15.1%
CCc1nc2ccc(C(=O)Nc3cccc(OC)c3)cn2c1N(CC)CCOC	·	·	·	·	·	2.9%
COc1ccc(NC(=O)c2cc3ccccn3n2)cc1	·	?	39.5*	159.0	4.7%	19.7%
CC1Oc2ccccc2N(CC(=O)N2CCCCCC2)C1=O (stereo not drawn)	9.2%	?	7.1	-17.1	22.3%	13.6%
CN(Cc1ccccc1)C(=O)c1[nH]cnc1C(=O)N[C@@H](CCCCNC(=O)OC(C)(C)C)C(=O)OC(C)(C)C	?	-5.3%	-3.3	-3.9	8.28µM*	112.8%
Cc1ccn2c(NCc3ccccc3)c(-c3cccs3)nc2c1	?	-13.8%	29.6*	55.5*	-0.3%	-32.0%
COc1ccccc1NC(=O)Nc1nnc(CC(=O)Nc2ccccc2)s1	?	·	-2.0	-32.7	26.9%	·
COC(=O)/C=C1\SC(N2CCOCC2)=C(c2ccc(OC)cc2)C1=O	?	0.4%	-4.7	-6.0	-29.3%	-2.0%
CC(C)=CCc1c(O)cc2oc3c(CC=C(C)C)c(O)c(O)c(CC=C(C)C)c3c(=O)c2c1O	13.1µM*	?	-1.9	18.3	3.6%	61.3%
CC(C)c1ccc(N2C(=O)NC(=O)/C(=C/c3cnc(-c4ccccc4)nc3)C2=O)cc1	28.9%	10.0%	-1.4	13.8	-3.7%	2.3%
Cc1cc(C)c2nc(NC(=O)c3ccc(OCC4CCCO4)cc3)sc2c1 (stereo not drawn)	106.7%	?	31.4*	64.7*	?	-5.0%
CC1CCCCN1C(=O)/C=C/c1ccccc1[N+](=O)[O-] (stereo not drawn)	11.2%	9.7%	20.4*	29.4	0.3%	-11.1%
O=C(OCc1nnc(-c2ccccc2)o1)c1cc(=O)c2ccccc2o1	-8.5%	1.7%	26.0*	36.1	85.6%	1.5%
Cc1cccc(Nc2ncnc3ccccc23)c1	64.3%	-13.3%	34.5*	29.6	-19.9%	-5.0%
CN(c1ccccc1)S(=O)(=O)c1cccc(NC(=O)c2ccc(=O)[nH]c2)c1	?	-11.5%	·	·	?	-10.3%
CCC(C)NC(=O)c1cc2cc3ccc(OC)cc3nc2s1 (stereo not drawn)	·	?	57.3*	88.4*	6.8%	-1.4%
COc1ccc([C@H]2CC(=O)C=C(c3cccc(Cl)c3O)C2)cc1OC	?	-24.1%	·	·	9.28µM*	-11.5%
COc1cc(OC)cc(C2=Cc3ccccc3C(CC(=O)c3ccco3)N2c2ccc(-c3ccc(C(N)=O)cc3)cc2)c1 (stereo not drawn)	·	·	·	·	·	17.2%
CCc1ccc(-c2cc(C)no2)cc1S(=O)(=O)N1CCOc2ccc(C)cc21	2.94µM*	?	1.9	-2.5	?	3.5%
CCCCNC(=O)c1[nH]c(=O)cnc1-c1ccccc1	·	·	·	·	·	46.0%
CC(C)C[C@H](N)c1nnc(S(=O)(=O)Cc2ccc(F)cc2)o1	-0.2%	8.0%	41.9*	70.6	?	2.5%
CC(C)(C)C(=O)c1c(N)[nH]c(C(=O)c2ccccc2)c1-c1c(F)cccc1F	·	·	·	·	·	49.4%
CS(=O)(=O)c1ccc(C(=O)OCC(=O)N(CCc2ccccc2)Cc2ccccc2)cc1	2.0%	13.6%	·	·	2.5%	3.3%
COc1ccc(NC(=O)c2cccc(NC(=O)c3ccccc3)c2)cc1	-6.2%	?	17.9*	24.8	0.7%	39.5%
CCOc1ccc(-c2c(C(=O)N/N=C/c3c[nH]c4ccccc34)nnn2-c2nonc2N)cc1	6.2%	-25.3%	7.7	-5.6	-2.3%	44.0%
SMILES	Pf growth 48h	HCV inh	CHX counter	Shiga toxin inh	Pf growth 96h	AMA1 RON2 block
CCSc1nc2c(cnn2-c2ccccc2)c(=O)n1N	285.5%	2.5%	45.8*	49.8*	105.7%	18.0%
Cc1cccc(N2C(=O)C(CC(=O)Nc3cccc(F)c3)N(CCc3ccncc3)C2=O)c1 (stereo not drawn)	-21.1%	10.4%	-7.0	-4.1	11.9%	0.7%
O=C1C=C(c2ccccc2Oc2ccccc2)C[C@@H](c2ccc(F)cc2)C1	·	·	·	·	·	1.7%
CCCC(=O)N1CCC1(C)C(=O)Nc1ccc2nccnc2c1 (stereo not drawn)	·	·	·	·	·	4.6%
C#CCOCCOCCOCCNc1nc(N2CCN(C(=O)C(Cc3cc4ccccc4[nH]3)n3cc(C(N)Cc4ccc(O)cc4)nn3)CC2)nc(N2CCN(C(=O)C(Cc3cc4ccccc4[nH]3)n3cc(C(N)Cc4ccc(O)cc4)nn3)CC2)n1 (stereo not drawn)	2.33µM*	3.5%[8.37 µM]	-1.0	9.8	?	?
CCN(c1ccccc1)S(=O)(=O)c1ccc(Cl)c(NC(=O)CN(C)C2CCN(C)CC2)c1	?	-19.7%	-2.7	-10.2	?	-12.0%
NS(=O)(=O)c1ccc(NC(=S)N2CCc3ccccc32)cc1	-14.3%	-6.9%	3.4	-17.4	24.3%	1.4%
N#Cc1cc2c(nc1SCc1cccnc1)CCCCC2	?	-17.1%	16.5	129.6*	·	0.4%
CN(CC1COc2ccccc2O1)C(=S)NC1CCCCC1 (stereo not drawn)	0.0%	-20.4%	24.8*	59.5*	?	9.0%
O=C(Nc1cccnc1Cl)C1=NN(c2ccccc2)C(=O)CC1	?	13.5%	-1.3	-2.6	?	9.2%
CC(C)NC(=O)CN1CCN(C(c2cc3ccccc3o2)c2nnnn2C(C)(C)C)CC1 (stereo not drawn)	·	·	·	·	·	6.2%
COc1cccc(C(NC(C)=O)c2nc(-c3cccc4cccnc34)cs2)c1 (stereo not drawn)	·	·	·	·	·	2.5%
Cc1cc(N/C=C2\CCCCC2=O)no1	42.0%	5.7%	16.1*	38.4	-14.3%	3.0%
COCCNC(=S)N/N=C(\C)c1ccccc1F	?	-7.1%	-1.3	18.5	9.28µM*	18.8%
COc1ccc(CNC(=O)C(C)N2CCN(c3ccc(C(C)=O)cc3)CC2)cc1 (stereo not drawn)	-21.5%	-13.0%	17.1*	35.5	-29.1%	-5.6%
COc1ccc([C@H]2CC(=O)C=C(c3cccc4c3Oc3ccccc3S4)C2)cc1OC	?	12.6µM*	·	·	?	-21.2%
CC(=O)N1c2ccc(S(=O)(=O)N3CCC(C(=O)NCc4ccc(N(C)C)cc4)CC3)cc2CC1C (stereo not drawn)	-18.9%	?	-3.3	-2.2	-16.8%	-9.0%
N#CC1=C(c2ccccc2)/C(=C/c2ccccc2)OC1=O	4.9%	?	-4.9	-5.4	·	1.7%
O=C(Oc1c(Cl)cc(Cl)c2ccccc12)N1CCCC1	?	-15.0%	-3.0	-14.1	?	-8.2%
O=C(/C=C/c1ccc(OCCCF)cc1)NCc1cccc(Cl)c1	?	?	1.4	-5.1	?	12.5%
O=C(CCN1CCCCCC1)Nc1cccc(Cl)c1	8.9%	-5.6%	-2.7	19.7	2.08µM*	-2.5%
